Results from PubChem BioAssay AID1117282 (The Scripps Research Institute Molecular Screening Center, 2014).
Some of the results follow. A number with no mark means an inactive call.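 How the source made its calls: active means mean inhibition across replicates above a set limit taken from the earlier primary screen (cut at about 11% in these data); inactive means the rest.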

These compounds were tested against RNA-editing ligase 1, mitochondrial (Trypanosoma brucei brucei) (UniProt P86926) (assay: T. brucei editing ligase REL1 blockade – biochemical, FRET fluorescence, triplicate, confirmation (AID 1117282;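 further: 0% = REL1 with substrate and DMSO and 100% = REL1 plus control inhibitor NSC42067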)). Details: TbREL1 RNA ligation, at 9.66 µM, stronger effect = higher value.
Chain of RNA-editing ligase 1, mitochondrial (Trypanosoma brucei brucei) (P86926 whole entry, looked up): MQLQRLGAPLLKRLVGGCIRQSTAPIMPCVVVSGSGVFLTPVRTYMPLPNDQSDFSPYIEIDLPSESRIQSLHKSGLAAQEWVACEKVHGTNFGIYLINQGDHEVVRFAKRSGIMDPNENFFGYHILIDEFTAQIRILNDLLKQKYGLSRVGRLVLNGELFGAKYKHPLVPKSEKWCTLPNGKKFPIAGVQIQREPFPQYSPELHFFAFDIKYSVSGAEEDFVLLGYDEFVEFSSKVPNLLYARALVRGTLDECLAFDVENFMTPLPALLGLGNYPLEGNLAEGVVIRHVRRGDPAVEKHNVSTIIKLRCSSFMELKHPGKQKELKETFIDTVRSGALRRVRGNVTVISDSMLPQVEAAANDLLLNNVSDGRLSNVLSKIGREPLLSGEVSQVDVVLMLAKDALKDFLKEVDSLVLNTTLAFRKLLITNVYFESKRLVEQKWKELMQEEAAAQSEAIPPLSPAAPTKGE

Question: For `O=c1[nH]c2ccccc2n1C1CCN(C(c2ccccc2)c2nnnn2Cc2ccccc2)CC1` (stereo not drawn), which inhibition is on record?
Answer: Its inhibition is 1.44%.

Question: Which inhibition does the source give for `CC1CCCCN1Cc1cccnc1` (stereo not drawn) here?
Answer: Its inhibition is 5.17%.

Question: For `CN1CCN(c2cc(N3CCNCC3)ccc2[N+](=O)[O-])CC1`, which inhibition is on record?
Answer: Its inhibition is 9.79%.
